High-throughput results as filed in PubChem BioAssay.
Sampled rows, rich in hits. Any-hit rate of the full collection: about 1.4%.
bovine MsrA act: activators of bovine methionine sulfoxide reductase A. hit rate 0.3% among 360,000. activation, % at 10.6 µM. purified bovine MsrA, absorbance read-out; in the data active = activation above about 7.5%
14-3-3 Bad PPI: disrupts binding of bovine 14-3-3 zeta to phospho-Bad peptide; inhibition, % at 21.7 µM; hit rate 0.71% among 220,000; TR-FRET 14-3-3zeta/Dy647-pBad peptide displacement, 1 h;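 active = inhibition above about 70%, limit read from the data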
Target sequence (P63103 whole entry, looked up): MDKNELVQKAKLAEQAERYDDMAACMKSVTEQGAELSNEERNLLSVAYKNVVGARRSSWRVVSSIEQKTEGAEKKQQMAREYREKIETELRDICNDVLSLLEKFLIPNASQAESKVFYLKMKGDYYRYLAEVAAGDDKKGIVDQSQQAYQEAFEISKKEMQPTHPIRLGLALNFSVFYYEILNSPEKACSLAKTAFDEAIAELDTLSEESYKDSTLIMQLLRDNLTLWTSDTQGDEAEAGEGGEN
MsrA inh: inhibits bovine methionine sulfoxide reductase A; purified bovine MsrA, absorbance read-out; inhibition, % at 15.5 µM; hit rate 0.75% among 360,000; AID 651718; in the data active = inhibition above about 4.5%
pCIP destab: p/CIP protein destabilization; Q05BA5; F442A p/CIP-EGFP cells, EGFP fluorescence, 16 h; decrease of EGFP signal, % at 10 µM; hit rate 0.01% among 290,000;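 active = EGFP signal decrease of at least 30% at 10 µM or well 3 SD below plate mean, unless failing retest; inactive = the rest, including hits failing retest or dose response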
Large screens that a line does not name were inactive; [ ] = dose if it differs, or a comment.

Oc1ccc[n+](CCCCC[n+]2cccc(O)c2)c1	none
O=C(NCCN1C(=O)S/C(=C\c2ccc(OC(F)F)cc2)C1=O)C1=COCCO1	none (no result: 14-3-3 Bad PPI, MsrA inh, pCIP destab)
Cc1c(NC(=S)N/N=C/c2ccc(O)cc2)c(=O)n(-c2ccccc2)n1C	MsrA inh 4.8
O=C(/C=C/c1ccco1)NC(=S)NNC(=O)c1ccco1	MsrA inh 6.6
COc1ccc(N2C(=O)c3n[nH]c(C(C)C)c3C2c2ccccc2)cc1 (stereo not drawn)	none (no result: bovine MsrA act, 14-3-3 Bad PPI, pCIP destab)
Cc1cc(NCCc2c[nH]c3ccccc23)ccc1Nc1cccnc1	none (no result: bovine MsrA act, 14-3-3 Bad PPI, pCIP destab)
O=C(N[C@H](C(=O)N1CCC[C@H]1C(=O)NCc1ccccc1)c1ccccc1)c1ccccc1	none (no result: bovine MsrA act, 14-3-3 Bad PPI, pCIP destab)
COc1ccc(CCNc2ccncn2)cc1	14-3-3 Bad PPI 72
CN1C2CCC1/C(=C\c1ccc(F)cc1)C(=O)/C2=C/c1ccc(F)cc1	none
Cc1cc(C)c(CN2CCN(Cc3ccc(C)o3)C(CCO)C2)c(-n2cccn2)c1 (stereo not drawn)	none
Cc1ccc([N+](=O)[O-])cc1N=Cc1ccc(Br)s1	14-3-3 Bad PPI 74
CCOc1cc(/C=N/NC(=O)c2cc(C)[nH]n2)ccc1OC(=O)c1ccc([N+](=O)[O-])cc1	none (no result: bovine MsrA act, MsrA inh)
CCN(CC)c1ccc(/C=N/NC(=O)c2ccc3nc[nH]c3c2)cc1	none
O=C(CNc1cccc(C(F)(F)F)c1)N/N=C/c1cn(-c2ccccc2)nc1-c1ccccc1	MsrA inh 4.6
CC1CCCC(NC(=O)c2ccncc2)C1C (stereo not drawn)	none (no result: 14-3-3 Bad PPI)
OCCN(Cc1ccccc1)Cc1ncccc1O	none (no result: 14-3-3 Bad PPI, pCIP destab)
CC(C)NCCOCCSc1ccc(Cl)cc1	14-3-3 Bad PPI 83
O=C(Nc1ccc(O)cc1)c1cc2ccccc2c(=O)s1	MsrA inh 4.7
CCN(CC(=O)NCc1ccc(F)cc1)C(=O)c1ccc(Cl)cc1	none (no result: 14-3-3 Bad PPI)
CC(=O)COc1cc2c(-c3cc4ccccc4o3)cc(=O)oc2cc1C	MsrA inh 7.1 (no result: 14-3-3 Bad PPI)
O=C1OC(C(=O)NCc2ccccc2)Cc2ccccc21 (stereo not drawn)	14-3-3 Bad PPI 74
COc1ccc(-c2cnnc(N/N=C/c3ccc(-c4ccc([N+](=O)[O-])cc4)o3)n2)cc1	14-3-3 Bad PPI 94
COc1ccccc1/C=C/C=N/NC(=O)c1ccco1	MsrA inh 4.6
CC(C)c1[nH]nc2c1C(c1cccc(C(F)(F)F)c1)N(Cc1ccccc1)C2=O (stereo not drawn)	none (no result: bovine MsrA act, 14-3-3 Bad PPI, pCIP destab)
O=C(/C=C/c1ccc(Br)cc1)c1ccc(NC(=O)c2ccco2)cc1	14-3-3 Bad PPI 77[fluorescence artefact?]
O=C(N/N=C/c1ccc(Br)s1)c1ccc([N+](=O)[O-])cc1	14-3-3 Bad PPI 71
CCCN1CCN(CCCNC(=S)Nc2ccc3nc(N4CCN(CC)CC4)cc(C)c3c2)CC1	pCIP destab 80
COC(=O)CCC(=O)Nc1ccc(S(=O)(=O)Nc2nc(C)cc(C)n2)cc1	none (no result: 14-3-3 Bad PPI)
N#CCOC(=O)/C=C/c1ccc2c(c1)OCO2	MsrA inh 7.0
C[C@]12Cc3ccccc3C1CC1=N[C@@H](c3ccccn3)O[C@@]13C[C@@H]2C(=O)N3C1CCN(Cc2ccccc2)CC1 (stereo partly drawn)	none (no result: bovine MsrA act, 14-3-3 Bad PPI, pCIP destab)
COc1ccc(/C=C/C(=O)Nc2ccc(OC)nc2)cc1	none
CC(=O)Nc1ccc(S(=O)(=O)NCc2ccc(C(=O)NCc3ccc(Cl)cc3)cc2)cc1	14-3-3 Bad PPI 74
CC(C)C(=O)Nc1ccc(S(=O)(=O)Nc2nccc(/C=C/c3ccccc3)n2)cc1	MsrA inh 4.6
COC(=O)[C@]1(C)N[C@H](CN(C)C(=O)c2ccccc2)[C@@H]2C(=O)N(Cc3ccccc3)C(=O)[C@@H]21	none (no result: 14-3-3 Bad PPI, pCIP destab)
CSc1nc(-c2ccco2)nn1S(=O)(=O)c1ccccc1	14-3-3 Bad PPI 81 (no result: bovine MsrA act, MsrA inh)
C=CCC12C[C@@]3(O[C@H](c4ccc(C(F)(F)F)cc4)N=C3C[C@H](c3ccc(OC)cc3)[C@H]1C)N(Cc1ccc3c(c1)OCO3)C2=O	none (no result: bovine MsrA act, 14-3-3 Bad PPI, pCIP destab)
CC(C)Oc1ccc(-c2cc(C(=O)NCCN3CCOCC3)c3ccccc3n2)cc1	MsrA inh 4.6
COC(=O)c1c(C)[nH]c(C)c1-c1ccccc1	14-3-3 Bad PPI 81[fluorescence artefact?]
CCCc1nc(-c2cc3ccccc3[nH]c2=O)no1	14-3-3 Bad PPI 96
Cc1ccc(/C=C/c2nc3ccccc3s2)s1	14-3-3 Bad PPI 78
CN(C)c1ccc(CN(C(=O)COc2ccc(F)cc2)C2CCS(=O)(=O)C2)cc1 (stereo not drawn)	bovine MsrA act 8.2 (no result: MsrA inh)
COc1ccc(CN=C2NC(=O)CC(C(=O)Nc3ccc(F)cc3)S2)cc1 (stereo not drawn)	14-3-3 Bad PPI 86[fluorescence artefact?]
CC(C)C(c1nnnn1C(C)(C)C)N1CCOCC1 (stereo not drawn)	14-3-3 Bad PPI 71
Cc1ccc(/C=C/C2=NN(C)C(=O)CC2)cc1	none
COc1ccc2nc(COC(=O)c3ccco3)c(C(C)=O)[n+]([O-])c2c1	14-3-3 Bad PPI 86[fluorescence artefact?]
O=C(c1cccc(Cl)c1)N1CCN(Cc2ccncc2)CC1	pCIP destab 29
COC(=O)[C@]12C[C@H](CC(=O)N3CCC(c4ccccc4)CC3)C(=O)N(Cc3ccccc3)C1=C[C@H](C(C)C)O[C@@H]2C1CC1	none (no result: bovine MsrA act, 14-3-3 Bad PPI, pCIP destab)
Cc1ccc(N(CC(=O)NCc2ccccc2)C(=O)CCC(=O)Nc2ccccn2)cc1C	none (no result: 14-3-3 Bad PPI)
C=CCn1c(SCC(=O)c2[nH]c(C)c(C(C)=O)c2C)nnc1-c1ccncc1	none
CCCCCCCCCCCCCCCC[n+]1cccc(C(=O)N(CC)CC)c1	14-3-3 Bad PPI 98[fluorescence artefact?]
NC(N)=N/N=C/c1ccc(OCc2ccc(Cl)cc2)cc1	14-3-3 Bad PPI 87[fluorescence artefact?]
COc1ccc(CC(=O)N2CCCc3ccccc32)cc1	none
CC(NCc1ccc(N(C)C)cc1)C1CC2CCC1C2 (stereo not drawn)	14-3-3 Bad PPI 78
OCCN(Cc1ccccc1)Cc1ccc(Cl)cc1Cl	14-3-3 Bad PPI 87
O=C(N1CCOCC1)N1CCC(c2nc(-c3ccc(S(=O)(=O)N4CCOCC4)cc3)no2)CC1	14-3-3 Bad PPI 73
O=[N+]([O-])c1ccc(NN=C(C2CC2)C2CC2)c([N+](=O)[O-])c1	none (no result: 14-3-3 Bad PPI, pCIP destab)
Cc1ccc(S(=O)(=O)Nc2cncnc2NS(=O)(=O)c2ccc(C)cc2)cc1	none (no result: 14-3-3 Bad PPI, pCIP destab)
CC(=O)Nc1ccc(S(=O)(=O)NCc2ccc(C(=O)NCc3ccc4c(c3)OCO4)cc2)cc1	none
O=C(c1ccccc1)N(CCO)Cc1cc2cc3c(cc2[nH]c1=O)OCCO3	none
O=C(CNCC1CCCO1)N1CCN(S(=O)(=O)c2ccc3ccccc3c2)CC1 (stereo not drawn)	14-3-3 Bad PPI 73
O=C(NC(NC(=S)Nc1ccccc1Cl)C(Cl)(Cl)Cl)c1cccc(Cl)c1 (stereo not drawn)	none
COC(=O)c1c(C)nc2ccccc2c1-c1ccccc1	none
COc1cc(/C=N/Nc2ccccn2)ccc1O	none
CC1=C(C#N)c2nc(N)c(C#N)c(C)c2/C1=C\c1ccc(-c2ccccc2C(=O)O)o1	none
COC(=O)c1cc2c(c3c4ccccc4n(S(=O)(=O)c4cccc(C)c4)c13)C(=O)N(Cc1ccc(N(C)C)cc1)C2	none (no result: bovine MsrA act, 14-3-3 Bad PPI, pCIP destab)
O=c1ccc2ccccc2c2ccccc12	none (no result: 14-3-3 Bad PPI, pCIP destab)
Cc1ccc2nc3sc(-c4nnc(-c5ccccc5[N+](=O)[O-])o4)c(N)c3cc2c1	14-3-3 Bad PPI 88[fluorescence artefact?] (no result: bovine MsrA act, MsrA inh)
